Bioassay records from PubChem BioAssay.
CHO-K1 Ca ag = counter-screen for M1 agonists: effect in parental CHO-K1 cells | Fluo-8 calcium fluorescence; scaled to maximal ATP response, vehicle zero | activation, % at 3 µM | 360,000 tested, 0.48% active; in the data active = activation above about 15%;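 note: untransfected CHO-K1 host cells lacking M1 receptor as counterscreen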
CHO-K1 Ca antag = nonselective inhibitor or artifact in parental CHO-K1 cells | 360,000 tested, 0.6% active | inhibition, % at 3 µM | ATP-induced calcium, Fluo-8 fluorescence;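 active = inhibition above a per-plate cutoff, the plate's mean sample inhibition plus 3 SD, cut at about 24% in these data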;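 note: 0% = DMSO plus EC80 ATP and 100% = DMSO alone without ATP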
ANO1 activ = TMEM16A chloride channel activators or potentiators, primary screen, cell-based, HTS; Anoctamin-1 (Mus musculus), Q8BHY3; HEK293 TMEM16A/YFP-H148Q/I152L, iodide quench fluorescence; hits give low values; B-score at 10 µM; 340,000 tested, 0.3% active;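 active = fluorescence-ratio B-score plate-corrected deviation score at least 3 library SD below zero, with starting fluorescence score within 5 deviations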;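 note: channel opened by trigger with iodide after compound preincubation; score built on the fluorescence ratio of max minus min over baseline; more negative score means more quench and so TMEM16A activation or potentiation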
ANO1 block = TMEM16A chloride channel inhibitors, primary screen, cell-based, HTS; Anoctamin-1 (Mus musculus), Q8BHY3; HEK293 TMEM16A/YFP iodide influx fluorescence, ionomycin; normalized B-score (activity score, 25-100; higher = stronger inhibition) at 10 µM; 310,000 tested, 1.2% active; AID 588511, 2011;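 active = ratio plate-corrected score three or more library SD toward inhibition, starting fluorescence score within five deviations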;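 note: score derived from kinetic fluorescence span divided by baseline fluorescence per well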
CHO-K1 Ca PAM = nonselective calcium activators in parental CHO-K1 cells, primary screen, counter-screen for M1 PAM project, cell-based, Fluo-8 calcium fluorescence, full deck, 1536-well; ATP EC20; 0% at ATP EC20, 100% at ATP max; 360,000 tested, 0.02% active; AID 602247, 2012; activation, % at 3 µM;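 active = activation above the run cutoff, the mean activation of all test compounds plus 3 SD, cut at about 40% in these data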;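 note: peak over basal fluorescence ratio in a 140 s read after ATP addition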
NTR1 ag = agonists of human NTR1, primary screen, imaging, U2OS cells, beta-arrestin-GFP, high content. Neurotensin receptor type 1 (Homo sapiens), P30989. NTR1-U2OS beta-arrestin-GFP spot imaging, agonist mode. activation, % at 20 µM. 330,000 tested, 0.17% active. AID 493036, 2011;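 active = activation at or above 40% of the spot to cytoplasm intensity ratio, with at least 20 cells analyzed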;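 note: 0% = DMSO without peptide and 100% = 100 nM NTR1 peptide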
Target sequence (P30989 whole entry, looked up): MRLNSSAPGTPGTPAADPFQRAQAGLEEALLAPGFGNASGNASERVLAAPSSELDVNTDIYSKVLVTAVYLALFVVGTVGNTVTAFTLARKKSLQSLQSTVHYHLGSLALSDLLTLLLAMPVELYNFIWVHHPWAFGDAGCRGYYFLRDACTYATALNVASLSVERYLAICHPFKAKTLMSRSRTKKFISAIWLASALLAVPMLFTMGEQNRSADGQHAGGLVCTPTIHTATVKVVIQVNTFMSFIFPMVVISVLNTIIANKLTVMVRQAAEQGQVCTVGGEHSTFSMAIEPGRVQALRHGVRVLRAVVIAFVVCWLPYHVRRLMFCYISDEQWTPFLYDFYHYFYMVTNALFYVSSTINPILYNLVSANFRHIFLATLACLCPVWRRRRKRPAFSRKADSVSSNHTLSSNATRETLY
The depositor's hits bear a star; i = inactive; nt = no result shown. Most compounds without a hit are left out; they make up all but 2.2% or so of the library.

SMILES	CHO-K1 Ca ag	CHO-K1 Ca antag	ANO1 activ	ANO1 block	CHO-K1 Ca PAM	NTR1 ag
Nc1cc2c(cc1Cl)-c1ccc(Cl)cc1C2=O	0	-7	i	nt	-4	nt
COC(=O)c1ccccc1NC(=O)CN(CCc1ccccc1)S(C)(=O)=O	2	-4	i	i	-2	0
Nc1cc(=O)[nH]c(SCc2ccc(Cl)cc2Cl)n1	15*	15	i	i	-21	-1
CCSc1nc(O)c(Cc2ccccc2)c(=O)[nH]1	0	31*	i	i	-7	-1
O=C(c1ccc(-c2ccccc2)cc1)c1ccc([N+](=O)[O-])cc1	nt	nt	nt	i	nt	12
CN(C)S(=O)(=O)c1cccc(-c2nn(-c3ccccc3)cc2/C=C(\C#N)c2nc3ccccc3[nH]2)c1	0	24*	i	i	-11	5
NC(=O)NC(=O)CN1c2cccc3cccc(c23)S1(=O)=O	1	-8	-6.9*	i	-4	0
CC(C)(C)n1nnnc1C(c1ccc(C(F)(F)F)cc1)N(Cc1ccc(F)cc1)Cc1ccco1 (stereo unspecified)	1	-1	i	i	8	0
c1ccc(-c2ncc(CSc3nncn3-c3ccccc3)s2)cc1	1	-11	i	i	16	0
Cc1noc(C)c1C(=O)NNc1ccc(C(C)C)cc1	1	-8	i	i	26	0
Cc1cc(C(=O)N2CCC2(C)C(=O)NCC(C)(C)C)nn1C (stereo unspecified)	0	-3	nt	nt	2	nt
CNC(=O)c1sc(N2N=C3/C(=C\c4ccccc4)CCCC3C2c2ccccc2)nc1C (stereo unspecified)	0	0	i	nt	-16	nt
CCCOC(=O)c1ccc(Oc2cn[nH]c2-c2ccc(OCC)cc2O)cc1	1	-7	i	i	16	28
COc1cc2c3nnc(-c4ccc(F)cc4)c-3cn(Cc3cccc(C)c3)c2cc1OC	0	-2	i	i	15	124*
Cn1ccc2c(-c3cccc4ccccc34)cc3c(c21)C1CCC3C1 (stereo unspecified)	0	38*	nt	nt	-9	nt
N#CC1=C(SCC(=O)NC23CC4CC(CC(C4)C2)C3)NC(=O)C(C#N)C12CCCCC2 (stereo unspecified)	12	1	i	100*	-2	6
Cc1onc(-c2ccccc2)c1C(=O)N1CCC(C)(C(=O)O)C1 (stereo unspecified)	0	-6	nt	nt	10	nt
O=C1Nc2ccccc2C(=O)N2[C@H](c3cccc(Br)c3)[C@@H]3C(=O)N(Cc4ccccc4)C(=O)[C@@H]3[C@H]12	1	-22	-7.1*	i	23	4
Cc1nonc1NC(=O)CSc1nc2ccccc2[nH]1	0	20	i	i	-14	-2
C=CCN1C(=O)/C(=C/c2ccc(OC(C)=O)c(OCC)c2[N+](=O)[O-])SC1=S	12	25*	i	nt	7	nt
CC[C@@H](NCCCn1ccc(NC(=O)OCc2ccccc2)nc1=O)c1ccccc1	0	-9	nt	nt	6	nt
Cc1cccc(Nc2nc3c(c(=O)n(C)c(=O)n3C)n2CC(O)CO)c1 (stereo unspecified)	0	25*	i	i	-7	7
O=C(CCCN1C(=O)/C(=C/c2ccccc2OC(F)F)SC1=S)Nc1cccnc1	1	-17	i	nt	21	1
Fc1ccc(C(CCCn2nnc(-c3cccnc3)n2)c2ccc(F)cc2)cc1	3	3	i	100*	15	6
Cc1cccc(C)c1OCC(=O)N/N=C/c1ccc2c(c1)OCO2	1	-6	i	i	14	0
COC(=O)N(C)C[C@H]1OCc2cnnn2CCCC(=O)N([C@H](C)CO)C[C@H]1C	0	-13	nt	nt	15	nt
